Screening results from PubChem.
TDP1 inh: qHTS Assay for Inhibitors of Tyrosyl-DNA Phosphodiesterase (TDP1); AID 485290, 2010; 350,000 compounds, 0.28% hits; Tyrosyl-DNA phosphodiesterase 1 (Homo sapiens), Q9NUW8; recombinant TDP1, AlphaScreen DNA substrate cleavage; Potency, µM (series often up to 130 µM), inactives show at the top dose activity change, negative = inhibition, most hits filed as inhibitors; note: nearly all actives have a fitted effect of over 40% in size
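Compounds were preincubated with Tdp1 (1 nM final) for 15 min at room temperature before substrate (15 nM final) started a 5 min reaction; beads (10 ug/ml final) were then added for 10 min before AlphaScreen detection.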
VDR inhibitor: Inhibitors of the vitamin D receptor (VDR): qHTS; VDR-SRC2-3 peptide fluorescence polarization, 2 h; Potency, µM, inactives show max response, negative = inhibition, usual class: inhibitors; 400,000 compounds, 0.93% hits
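Reagent solutions, kept cold and dark, are dispensed first; compounds are then pinned in at 23 nl, plates briefly spun, and incubated 2 h at ambient temperature. Inhibition of VDR–SRC2-3 peptide binding is read by fluorescence polarization.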
DT40 TDP1 CPT: qHTS for Inhibitors of human tyrosyl-DNA phosphodiesterase 1 (TDP1): qHTS in cells in presence of CPT; Potency, µM (highest dose often 46.2 µM), for inactives: at the top dose activity change, negative = growth inhibition, usual class: inhibitors; chicken DT40 Tdp1-/-;hTDP1 cells + 20 nM CPT, ATP luminescence, 48 h; 420,000 compounds, 12% hits; note: nearly all actives have a fitted effect of over 55% in size
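Chicken DT40 Tdp1-/- cells stably complemented with human TDP1 were seeded at 400 cells/well in medium containing 20 nM camptothecin, exposed to pin-transferred compounds, and grown at 37 °C for at least 48 hr. Viability was read as ATP luminescence.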
DT40 TDP1 no CPT: qHTS for Inhibitors of human tyrosyl-DNA phosphodiesterase 1 (TDP1): qHTS in cells in absence of CPT | DT40 Tdp1-/- hTDP1 cells, no CPT, ATP luminescence, 48 h | Potency, µM (top dose mostly 46.2 µM), inactives show top-dose activity change, negative = growth inhibition, most hits filed as inhibitors | 420,000 compounds, 15% hits; note: nearly all actives have a fitted effect of over 55% in size
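Growth of hTDP1-complemented DT40 Tdp1-knockout cells is measured by ATP luminescence after at least 48 hr compound exposure at 37 °C, with DMSO substituting for the 20 nM CPT used in the parallel screen.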
PLK1 PBD block: qHTS for Inhibitors of PLK1-PDB (polo-like kinase 1 - polo-box domain): Primary Screen; 360,000 compounds, 2.8% hits; Potency, µM, without a hit: max response, negative = inhibition, usual class: inhibitors; Serine/threonine-protein kinase PLK1 (Homo sapiens), P53350; Plk1 PBD binding of FITC phosphopeptide, fluorescence polarization; note: series mostly up to about 57 µM; nearly all actives have a fitted effect of over 65% in size
Target sequence (P53350 whole entry, looked up, the tested form may be a part): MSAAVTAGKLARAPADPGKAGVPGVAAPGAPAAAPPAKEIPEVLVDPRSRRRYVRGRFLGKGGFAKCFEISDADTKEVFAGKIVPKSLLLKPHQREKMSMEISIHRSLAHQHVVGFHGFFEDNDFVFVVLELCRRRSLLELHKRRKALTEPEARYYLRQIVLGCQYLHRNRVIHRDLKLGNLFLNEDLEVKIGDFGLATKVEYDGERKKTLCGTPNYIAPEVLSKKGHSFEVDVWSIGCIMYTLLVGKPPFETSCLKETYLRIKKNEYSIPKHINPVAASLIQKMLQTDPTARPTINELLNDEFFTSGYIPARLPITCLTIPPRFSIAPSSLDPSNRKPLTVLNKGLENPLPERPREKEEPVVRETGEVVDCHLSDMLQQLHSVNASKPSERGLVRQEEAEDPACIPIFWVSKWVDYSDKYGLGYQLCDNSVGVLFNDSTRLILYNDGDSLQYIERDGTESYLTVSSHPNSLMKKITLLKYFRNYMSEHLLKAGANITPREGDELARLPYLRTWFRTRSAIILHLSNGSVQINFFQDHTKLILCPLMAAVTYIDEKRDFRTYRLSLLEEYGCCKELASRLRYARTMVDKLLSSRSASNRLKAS
KAT2A inh: qHTS Assay for Inhibitors of GCN5L2 | Histone acetyltransferase KAT2A (Homo sapiens), Q92830 | GCN5L2 HAT assay, ThioGlo1 CoA-SH fluorescence | Potency, µM (series often up to 58.9 µM), for the others: at the top dose activity change, negative = inhibition, actives largely listed as inhibitors | 390,000 compounds, 0.21% hits | AID 504327, 2011
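ThioGlo1-coupled HAT assay: 20nM GCN5L2, 70uM acetyl-CoA, 75uM H3(1-25) peptide, pH 7.5. Fluorescence read at 340/540nm at start and after 20 min at room temperature.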
* = called active by the depositor; ? = inconclusive; nt = no result shown; [ ] = another dose, or the depositor's remark. Rows were chosen to be rich in hits. Some 18% of all compounds tested hit in one or more screens of this group. Calls come from the whole dose curve; as a rule, active = well fitted curve in the direction sought with a large enough effect; inconclusive = small, poorly fitted or top-dose-only effect, or another doubt; inactive = no such curve, though single readings can be large; an effect the other way counts as inactive or inconclusive. % is set by controls: 0 for no effect and ±100 for the full control effect; potency is the fitted concentration of half-maximal effect.

SMILES	TDP1 inh	VDR inhibitor	DT40 TDP1 CPT	DT40 TDP1 no CPT	PLK1 PBD block	KAT2A inh
CCN(C[C@H]1N[C@@](CC)(C(=O)OC)[C@H]2C(=O)N(Cc3ccccc3)C(=O)[C@@H]12)S(=O)(=O)c1ccc(OC(F)(F)F)cc1	-0.6%	-5.0%	?	16.4µM*	-8.6%	-11.3%
O=C(O)c1cc(S(=O)(=O)N2CCOCC2)ccc1N1CCCCC1	0.0%	-7.2%	7.3%	-22.3%	-11.7%	-2.4%
O=C1c2ccccc2/C(=C\c2ccc(Br)s2)N1c1ccccc1	-0.2%	-7.9%	?	?	-1.4%	-5.9%
COc1ccc(Cl)cc1NC(=O)Cn1c(=O)n(-c2ccc(C)cc2)c(=O)c2ccc(C(=O)NCc3ccccc3Cl)cc21	2.3%	-4.6%	4.61µM*	?	nt	1.3%
c1cc2c(cc1C1=NNC(=NC3CC3)SC1)OCCO2	5.3%	-12.5%	20.6µM*	16.4µM*	-29.4%	-6.9%
COc1cccc2cc(-c3nc(Nc4cccc(C)c4C)sc3C)c(=O)oc12	4.4%	14.3%	?	?	nt	-14.3%
COc1ccccc1C1NC(=O)c2n[nH]c(-c3cccs3)c21 (stereo not given)	0.0%	-2.1%	?	?	nt	-4.6%
Cc1ccc([C@H]2C(C(=O)O)=CC[C@@H](c3ccc(C)cc3)N2S(=O)(=O)c2ccc(C)cc2)cc1	3.5%	-21.9%	-3.5%	-10.2%	?	-5.3%
COc1cccc(C=NNC(=O)C(C)SC(C)C(=O)NN=Cc2cccc(OC)c2)c1 (stereo not given)	nt	10.0%	-1.7%	?	-2.1%	nt
COc1ccc2nc(NC(=O)C3CCCN(S(=O)(=O)c4cccs4)C3)sc2c1 (stereo not given)	9.1%	13.0%	?	18.4µM*	-6.8%	-2.0%
O=C1NC[C@@H](CCCCN2C[C@H](Cc3ccc(O)cc3)N(CCc3ccccc3)C(=O)C2=O)N(CCc2ccc(O)cc2)C1=O	nt	nt	-22.2%	-14.3%	-11.0%	nt
O=C(COc1ccc(Cl)cc1)Nc1cnn(Cc2c(Cl)cccc2Cl)c1	2.0%	89.1µM*	-16.1%	-23.3%	-8.6%	0.8%
CCn1c(=N)n(CC(O)COc2ccccc2)c2ccccc21 (stereo not given)	1.9%	6.7%	nt	nt	nt	1.0%
CCc1ccccc1NS(=O)(=O)c1ccc2[nH]cc(C(=O)N3CCCCC3)c(=O)c2c1	nt	-12.6%	-9.4%	-10.1%	nt	-4.4%
O=C1c2ccccc2NC(c2ccc(O)c(O)c2)N1c1ccccc1Cl (stereo not given)	2.6%	-3.7%	-18.5%	?	-7.3%	-8.0%
CCN1CCN(c2ccc(S(=O)(=O)N3CCCCC3)cc2NC(=O)c2cccc(OC(F)F)c2)CC1	9.9%	-1.7%	?	20.6µM*	4.4%	-4.4%
[O-][N+](=C(c1ccccc1)c1ccccc1)c1ccccc1	nt	6.2%	?	?	-5.8%	nt
O=[N+]([O-])c1ccc(Cl)cc1NCC1CCCO1 (stereo not given)	nt	24.4%	-10.9%	-3.6%	-17.8%	-7.7%
COc1ccccc1-c1ccnc(-n2ncc(C(=O)N3CCN(C4CCCC4)CC3)c2-c2ccco2)n1	nt	nt	5.0%[9.04 µM]	-15.9%	nt	nt
Cc1ccc(S(=O)(=O)N2CC3C(=O)CC(c4ccccc4)N(S(=O)(=O)c4ccc(C)cc4)C3CC2c2cccc(Cl)c2)cc1 (stereo not given)	nt	nt	-3.2%	-7.4%	2.3%	nt
CCOc1ccc2nc(N3CCCC(C(=O)NCCCN4CC(C)CC(C)C4)C3)sc2c1 (stereo not given)	4.1%	13.4%	18.4µM*	18.4µM*	1.1%	-4.0%
COC(=O)c1ccc(NC(=O)C(=O)NCC(c2cccnc2)N2CCc3ccccc32)cc1 (stereo not given)	1.3%	3.8%	14.6µM*	16.4µM*	nt	-3.4%
COc1ccc([C@H]2CC(=O)C=C(c3cccc(C(F)(F)F)c3)C2)cc1	-2.4%	?	?	-20.9%	26.7µM*	-16.9%
CN(CC(=O)Nc1cccc(C(F)(F)F)c1)Cc1ccccc1	7.4%	-6.1%	?	9.2µM*	-11.3%	-7.3%
COC(=O)c1ccccc1S(=O)(=O)NNC(=O)c1nn(C)c(=O)c2ccccc12	-0.5%	-3.9%	2.9%	0.3%	0.5%	1.6%
SMILES	TDP1 inh	VDR inhibitor	DT40 TDP1 CPT	DT40 TDP1 no CPT	PLK1 PBD block	KAT2A inh
Nc1[nH]n2c(=O)cc(-c3ccccc3)nc2c1N=Nc1ccccc1	9.0%	-12.6%	3.26µM*	5.17µM*	-10.9%	-9.4%
CCOC(CNC(=O)Cn1nc(C)c2ccccc21)OCC	5.7%	-10.5%	12.4%	-0.1%	0.8%	-4.4%
Cc1ccc(S(=O)(=O)N(C)C)cc1NC(=O)CCc1ccccc1	0.0%	-15.2%	-6.8%	-20.2%	4.2%	0.3%
COCCN(CCOC)c1nc(-c2ccc(C)cc2)nc2ccccc12	nt	-15.2%	?	18.4µM*	0.5%	-1.2%
CC(C)C(N)c1csc(NC(=O)Nc2ccc(OC(F)(F)F)cc2)n1 (stereo not given)	nt	nt	?	23.1µM*	0.5%	nt
Cc1cccc(OCC(O)Cn2ccnc2C)c1 (stereo not given)	2.6%	-14.6%	-4.0%	-13.7%	-15.9%	-16.0%
CC1Cc2cc(S(=O)(=O)NCc3ccccc3Cl)ccc2N1C(=O)C1CCC1 (stereo not given)	-1.2%	-3.6%	14.6µM*	7.31µM*	nt	-17.4%
c1cc[n+](CCC[n+]2ccccc2)cc1	nt	14.2%	-2.0%	17.1%	-5.8%	-1.4%
Nc1nn(-c2ccccc2)nc1C(=O)OCc1ccc(Cl)cc1	-14.8%	-11.2%	-0.2%	1.0%	nt	-7.4%
Cc1ccc(OCC(=O)Nc2cccc(OCc3cc(=O)n4cccc(C)c4n3)c2)cc1C	2.7%	-16.1%	14.6µM*	18.4µM*	nt	2.0%
CN(C)S(=O)(=O)n1cc(/C=C(\NC(=O)c2ccccc2Cl)C(=O)N2CCCC2)c2ccccc21	-0.1%	-3.9%	-27.4%	6.7%	1.0%	-2.9%
COc1ccc(-c2cc([C@H]3[C@H]4C=CC[C@@H](C)[C@@H]4C(=O)N3Cc3ccccc3)ccc2F)cc1OC	0.0%	-10.0%	23.1µM*	13µM*	-7.2%	-22.9%
N#Cc1ccc(Oc2ccc(NC(=O)C3CC=CCC3C(=O)O)cc2)cc1 (stereo not given)	-3.6%	-1.6%	-24.6%	?	1.5%	2.1%
Cc1cccc(OCC(O)Cn2c(=N)n(Cc3ccccc3)c3ccccc32)c1 (stereo not given)	2.6%	-24.6%	?	20.6µM*	-13.6%	3.4%
